Rows were chosen to be rich in hits. Some 2% of all compounds tested hit in one or more screens of this group.
TRb-SRC2 inh: disrupts binding of human TR beta to SRC2. TRbeta-SRC2 peptide binding, fluorescence polarization; receptor liganded with 1 µM T3. 0.065% of 280,000 active. AID 1469. Potency, µM (doses to about 106 µM), without a hit: at the highest dose activity change, negative = inhibition, actives largely listed as inhibitors;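 further: potency means the concentration at half of the fitted maximal effect; plate controls were bound peptide for no effect and peptide without receptor for full effect; nearly all actives have a fitted effect of over 50% in size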
Target sequence (P10828 whole entry, looked up): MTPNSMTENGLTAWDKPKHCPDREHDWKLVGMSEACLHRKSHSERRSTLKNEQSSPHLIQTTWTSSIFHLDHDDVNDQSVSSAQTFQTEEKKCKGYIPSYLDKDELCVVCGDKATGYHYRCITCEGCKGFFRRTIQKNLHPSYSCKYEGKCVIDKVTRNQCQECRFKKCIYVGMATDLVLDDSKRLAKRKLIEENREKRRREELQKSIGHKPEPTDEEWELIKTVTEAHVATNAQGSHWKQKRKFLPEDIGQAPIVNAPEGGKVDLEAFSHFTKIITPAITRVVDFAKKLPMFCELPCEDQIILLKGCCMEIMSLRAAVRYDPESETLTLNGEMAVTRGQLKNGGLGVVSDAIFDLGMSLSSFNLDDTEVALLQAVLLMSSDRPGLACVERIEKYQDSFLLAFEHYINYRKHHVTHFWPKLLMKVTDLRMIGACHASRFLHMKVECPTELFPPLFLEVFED
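Each compound concentration gave % activity, normalized to unbound and bound Texas Red SRC2 controls, from polarization read after 5 hr ambient incubation with T3-loaded human TRb LBD.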
HTT aggregate: mutant huntingtin aggregation inhibition; PC12 HttQ103-GFP aggregates, Acumen cytometry, 40 h; 1.1% of 220,000 active; AID 1688; Potency, µM (doses to about 46.1 µM), for the others: at the top dose activity change, negative = inhibition, actives largely listed as inhibitors; further: potency means the concentration at half of the fitted maximal effect; on the % scale 0 is the no-effect control and ±100 the full control effect; nearly all actives have a fitted effect of over 60% in size
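Read-out: GFP aggregate count by laser scanning cytometer (488 nm excitation, 500-530 nm emission, 1–25 µm objects >6 SD above background). Cells: PC12, inducible HTTex1-Q103-GFP, 100 nM tebufenozide; compounds titrated.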
KDM4E inh: JMJD2E (human) inhibition. JMJD2E catalytic domain, FDH-coupled NADH fluorescence (FDH is formaldehyde dehydrogenase). Potency, µM (highest dose often 57.1 µM), for inactives: at the top dose activity change, negative = inhibition, actives largely listed as inhibitors. 1.6% of 230,000 active. B2RXH2. AID 2147; active means well fitted inhibition curve with a large enough effect, not every such curve was filed as active; inconclusive means small, poorly fitted or top-dose-only effect, or another doubt; inactive means no such curve, though single readings can be large or run the other way;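 further: potency means the concentration at half of the fitted maximal effect; 0% = wells with enzyme and -100% = buffer wells without enzyme; nearly all actives have a fitted effect of over 50% in size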
Target sequence (B2RXH2 1-337 limits assumed): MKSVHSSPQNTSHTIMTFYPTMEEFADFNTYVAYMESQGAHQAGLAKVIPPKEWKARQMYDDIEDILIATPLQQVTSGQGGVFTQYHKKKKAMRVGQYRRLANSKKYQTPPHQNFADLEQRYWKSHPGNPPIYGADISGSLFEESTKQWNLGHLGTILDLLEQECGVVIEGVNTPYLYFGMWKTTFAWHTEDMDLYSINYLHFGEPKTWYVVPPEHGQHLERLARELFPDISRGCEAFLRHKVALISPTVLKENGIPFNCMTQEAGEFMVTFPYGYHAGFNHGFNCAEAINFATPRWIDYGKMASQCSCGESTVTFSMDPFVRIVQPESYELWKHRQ
HTT cytoprotect: protects HTT-Q103 PC12 cells, measured by ATP | 0.14% of 230,000 active | Potency, µM (highest dose often 56.4 µM), for the others: cytoprotection (ATP increase), usual class: activators | PC12 HTT-Q103 induced, cytoprotection, ATP luminescence, 40 h; further: potency means the concentration at half of the fitted maximal effect; % of control where 0% means no effect; nearly all actives have a fitted effect of over 45% in size
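Compounds were screened for protection of PC12 cells against cell death after tebufenozide induction (100 nM final) of mutant Huntingtin exon 1 (Q103) fused to GFP.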
TexasRed fluor: alters Texas Red total fluorescence, flagging assay interference; Potency, µM (doses to about 106 µM), for the others: at the highest dose fluorescence change, negative = quenching; AID 1479; TRb/SRC2 Texas Red total fluorescence interference; 0.29% of 280,000 active; active means well fitted curve in either direction with a large enough effect; inconclusive means small, poorly fitted or top-dose-only effect; further: potency means the concentration at half of the fitted maximal effect; on the % scale 0 is the no-effect control and ±100 the full control effect
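Human TRb ligand-binding domain at 0.6 uM with 20 nM Texas Red SRC2 peptide in Tris buffer containing 1 uM T3 and 5% DMSO, incubated with compound 5 h at ambient temperature. Total fluorescence (555/632 nm) calculated as parallel + 2 × perpendicular.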
FBPA coupling cs: counter-screen for Giardia aldolase inhibitors: coupling enzyme system; AID 2472; activity change, negative = inhibition, % at 58.2 µM, hits read low; coupling enzyme system counterscreen, AmpLite Red fluorescence; 0.67% of 290,000 active; in the data active means activity change below about -30%; further: on the % scale 0 is the no-effect control and ±100 the full control effect
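Counterscreen lacking aldolase: glyceraldehyde-3-phosphate coupling-enzyme reagent preincubated 10 min at RT with compound (at 57.5 uM final), then substrate/coupling system with AmpLite Red added; fluorescence read at 525/598 nm after 20 min RT.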
Numbers without * were called inactive; ? = inconclusive; . = no result given; ! = a repeat was not active; [ ] = another dose, or the depositor's remark. Unless noted, the call rests on the fitted dose curve; in most records, active means well fitted curve in the direction sought with a large enough effect; inconclusive means small, poorly fitted or top-dose-only effect, or another doubt; inactive means no such curve, though single readings can be large; an effect the other way counts as inactive or inconclusive.

SMILES	TRb-SRC2 inh	HTT aggregate	KDM4E inh	HTT cytoprotect	TexasRed fluor	FBPA coupling cs
Cc1cc(=O)[nH]c(-n2[nH]c(C)cc2=O)n1	-3.1%	14.6%	-11.5%	-0.2%	1.1%	-2.4
CCOC(=O)C1=C(CN2CCN(c3ccc(OC)cc3)CC2)NC(=O)NC1c1ccc(OC)cc1 (centres undefined)	-20.3%	.	.	.	100µM*[quencher]	.
Fc1ccccc1-c1csc(=Nc2cccnc2)n1CC1CCCO1 (centres undefined)	3.0%	3.4%	-1.4%	9.1%[10 µM]	-1.3%	-9.3
Cc1snc(SCC(=O)c2ccc([N+](=O)[O-])cc2)c1C#N	-7.4%	-5.9%	4.47µM*	?	-6.0%	-1.9
COc1ccccc1NC(=O)CCn1nc(-c2ccccc2OC)c2c(C)cc(C)nc21	0.8%	.	.	.	-3.2%	.
CC1(C)CC(=O)C=C(NCCN2CCN(C(=O)Nc3ccccc3)CC2)C1	-4.0%	5.62µM*	-1.2%	7.5%[10 µM]	-3.6%	3.0
COC1C(O)CC(=O)OC(C)C/C=C/C=C/[C@@H](OC2CCC(N(C)C)C(C)O2)C(C)C[C@@H](CC=O)[C@@H]1O[C@H]1OC(C)[C@H](O[C@@H]2C[C@@](C)(O)C(O)C(C)O2)C(N(C)C)C1O (some centres undefined)	-0.9%	.	0.7%	-16.7%	-2.2%	-3.6
CCOC(=O)CNC(=O)/C=C/c1ccc2c(c1)OCO2	-4.8%	-3.6%	?	-6.7%[10 µM]	-0.9%	1.7
Cc1ccc(N2C(N)=C(C#N)C(c3cccnc3)C3=C2CCCC3=O)cc1 (centres undefined)	-13.8%	16.6%	?	-3.0%	-2.2%	-2.1
O=C(N/N=C/c1cn(-c2ccccc2)nc1-c1cccs1)c1ccc(Cl)cc1	4.1%	11.2µM*	?	-5.0%[10 µM]	2.7%	0.5
COC(=O)CCC(=O)OC1(C)C(=O)C2=CN(CCCOC(C)C)C(c3ccc(OC)cc3)=CC2=C(Br)C1=O (centres undefined)	5.4%	-24.0%[9.22 µM]	4.47µM*	4.3%[10 µM]	8.9%	-41.1*
Cc1ccc(NC(=O)COCc2cc(-c3cccs3)on2)cc1Cl	4.2%	.	.	.	-10.6%	.
Fc1cc(F)c2nc(Nc3nc4cc5c(cc4s3)OCO5)sc2c1	23.9%	?	193.6%	?	35.5µM*[quencher]	-3.3
Cc1cccc(C(=O)NCc2nnc(SCC(=O)Nc3ccccc3F)n2-c2ccccc2)c1	-1.3%	.	.	.	-1.4%	.
Cc1ccccc1NCc1ccccc1O	-1.4%	?	-7.6%	-29.3%	2.7%	-32.9*
CCN1C(=O)C2C(C1=O)N1C(c3cccs3)C3C(=O)N(CC)C(=O)C3N1C2c1cccs1 (centres undefined)	3.2%	28.2µM*	19.0%	-1.5%	-3.3%	1.6
O=C(Nc1ccccc1C(=O)O)c1cccc(NC(=O)c2ccc(Br)o2)c1	2.9%	-12.6%	6.7%	1.2%[10 µM]	-5.7%	6.0
CCOC(=O)CC(=O)CSc1nc(C)nc2c1oc1ccccc12	3.0%	1.12µM*	?	-6.2%	1.1%	0.0
O=C(NCc1ccc2c(c1)OCO2)c1ccc(CS(=O)Cc2cccc(Cl)c2)o1 (centres undefined)	.	.	.	.	.	-0.2
COc1ccc(NC(=O)c2cc(S(=O)(=O)N3CCCCC3)ccc2N2CCCCC2)cn1	-18.8%	-2.1%	?	-21.2%	1.1%	-35.0*
CCOc1cccc(C2Nc3ccccc3-c3cc(C)nn32)c1O (centres undefined)	-11.6%	.	.	.	0.0004µM*[quencher]	.
CCCc1nn2c(=O)cc(COC(=O)c3ccccc3NC(=O)c3cccs3)nc2s1	1.5%	.	.	.	-1.4%	.
Cc1ccccc1-n1sc2cc(F)ccc2c1=O	-4.0%	?	11.2µM*	7.7%[1.9 µM]	-0.9%	4.2
O=C(ONC1=NCCCCC1)c1ccc(Cl)cc1	-5.3%	1.9%	5.2%	15.8%	-3.6%	-2.9
CCOc1ccc(-n2c(SCc3ccc([N+](=O)[O-])cc3)nnc2-c2ccccc2)cc1	-2.5%	20µM*	-1.5%	9.9%[10 µM]	3.8%	0.0
SMILES	TRb-SRC2 inh	HTT aggregate	KDM4E inh	HTT cytoprotect	TexasRed fluor	FBPA coupling cs
Cc1ccc(C(=O)Nc2cccc(C(=O)OCc3cc(=O)n4nc(C5CC5)sc4n3)c2)cc1	-1.9%	.	.	.	-0.8%	.
COc1ccccc1C(=O)Nc1cccc(OCc2cc(=O)n3ccccc3n2)c1	-6.1%	.	.	.	-0.2%	.
COC(=O)[C@@H]1C[C@@]2(O)[C@H](O)[C@H](O)[C@H](O)C[C@H]2N1Cc1ccc(-c2ccccc2)cc1	-5.1%	-33.5%[9.22 µM]	8.91µM*!	-43.3%	-0.6%	0.2
CCOC(=O)c1ccc(NC(=O)Cn2c3ncccc3c(=O)n2-c2ccc(C)c(C)c2)cc1	-4.0%	.	.	.	1.0%	.
COc1ccc(NCC(O)Cn2c(C)c(C)c3ccccc32)cc1 (centres undefined)	2.2%	11.1%[9.22 µM]	-1.8%	27.5%[10 µM]	-5.0%	-6.1
CCNC(=O)[C@@H]1O[C@@H](n2cnc3c(N)nc(NCCc4ccc(CCC(=O)O)cc4)nc32)[C@H](O)[C@@H]1O	.	.	.	-22.2%[1.9 µM]	.	.
COC(=O)c1sc(NC(=O)c2cc(-c3ccccc3)nc3ccccc23)c(C#N)c1C	6.7%	2.24µM*	-1.4%	-44.3%	0.8%	-73.3*
COc1ccc(S(=O)(=O)NCC(c2ccc(N(C)C)cc2)N2CCc3ccccc32)cc1F (centres undefined)	3.3%	.	.	.	-0.8%	.
CC(Sc1oc(-c2cccs2)nc1S(=O)(=O)c1ccccc1)c1ccccc1 (centres undefined)	-5.3%	.	.	.	1.1%	.
Cc1ccc(OCC(=O)Nc2ccc(S(=O)(=O)Nc3cc(C)nc(C)n3)cc2)c(Br)c1	1.4%	.	.	.	3.8%	.
COc1ccc(CNc2nc(NCc3ccc(OC)cc3)c3ncn(C4CCCCC4)c3n2)cc1	-3.4%	.	.	.	-3.2%	-2.4
CCC(=O)OCCc1ccccc1	5.7%[201 µM]	.	.	.	-2.1%[201 µM]	.
N#CCCn1c(=O)c(-c2ccccc2)nc2cnc(N3CCNCC3)nc21	.	.	.	?	.	-1.2
NC(=O)c1cc(N)ccc1N1CCCC1	39.8µM*	22.6%	?	-33.0%	44.7µM*[fluorescent]	-25.0
N#Cc1ccc(NC(=O)Nc2ccc(Cl)cc2)cc1	1.6%	25.1µM*	-1.9%	-3.3%[10 µM]	-0.8%	-5.6
COC(=O)CCC(=O)OC1(C)C(=O)C2=CN(Cc3ccc(OC)cc3)C(c3ccc(OC)cc3)=CC2=C(Br)C1=O (centres undefined)	0.4%[11.2 µM]	.	-23.4%[11.4 µM]	0.8%[10 µM]	-3.1%[11.2 µM]	-3.2
O=C(Nc1ccc(Cl)c([N+](=O)[O-])c1)c1ccc(NCCCN2CCOCC2)c([N+](=O)[O-])c1	-11.4%	0.5%	-3.6%	18.0%[10 µM]	-0.5%	4.5
O=C1Cc2c([nH]c3ccc(Br)cc23)-c2ccccc2N1	5.7%	.	?	15.8µM*!	?	1.6
O=C(c1cc2cc([N+](=O)[O-])ccc2oc1=O)N1CCN(c2ncccn2)CC1	-11.1%	0.708µM*	7.3%	?	0.0%	0.2
CCC12CN3CC(CC)(CN(C1)C3c1c[nH]c3ccccc13)C2=O (centres undefined)	-2.6%	.	.	.	-0.9%	.
CN1CCc2cc(O)c(O)cc2C(c2ccccc2)C1 (centres undefined)	-2.4%	.	20µM*	.	-1.9%	.
CC(=O)N(C)c1ccc(NC(=S)Nc2ccccc2)cc1	-2.1%	-1.5%	-2.9%	6.5%[10 µM]	-5.4%	0.1
O=C(Cc1cccs1)Nc1cccc(-c2nc3cc4ccccc4cc3[nH]2)c1	7.5%	25.1µM*	?	.	-1.6%	-7.7
CCCCCCCC/C=C\CCCCCCCC(=O)N[C@H](CO)Cc1ccc(O)cc1	-0.8%	.	.	.	-5.6%	-8.5

Assay outcomes (PubChem)
